# Screening results: PubChem BioAssay, University of Kansas High Throughput Screening Laboratory
# The list is not random: actives were taken first. Their share in the collection is about 3.5%.
# Pf apPOL inh – Pf-apPOL DNA polymerase inhibition. Recombinant Pf-apPOL, molecular beacon fluorescence, 1.5 h. inhibition, % at 10 µM. actives 0.25% (n = 210,000)
# mHTT-CaM PPI inh – mHTT-calmodulin interaction abrogation; AlphaScreen His-mHTT/GST-CaM binding, luminescence; inhibition, % at 15 µM; actives 3.6% (n = 190,000); AID 1671202;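 also: 0% = both proteins with DMSO and 100% = one protein alone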
# Target sequence (P42858 whole entry, looked up, stated change not applied): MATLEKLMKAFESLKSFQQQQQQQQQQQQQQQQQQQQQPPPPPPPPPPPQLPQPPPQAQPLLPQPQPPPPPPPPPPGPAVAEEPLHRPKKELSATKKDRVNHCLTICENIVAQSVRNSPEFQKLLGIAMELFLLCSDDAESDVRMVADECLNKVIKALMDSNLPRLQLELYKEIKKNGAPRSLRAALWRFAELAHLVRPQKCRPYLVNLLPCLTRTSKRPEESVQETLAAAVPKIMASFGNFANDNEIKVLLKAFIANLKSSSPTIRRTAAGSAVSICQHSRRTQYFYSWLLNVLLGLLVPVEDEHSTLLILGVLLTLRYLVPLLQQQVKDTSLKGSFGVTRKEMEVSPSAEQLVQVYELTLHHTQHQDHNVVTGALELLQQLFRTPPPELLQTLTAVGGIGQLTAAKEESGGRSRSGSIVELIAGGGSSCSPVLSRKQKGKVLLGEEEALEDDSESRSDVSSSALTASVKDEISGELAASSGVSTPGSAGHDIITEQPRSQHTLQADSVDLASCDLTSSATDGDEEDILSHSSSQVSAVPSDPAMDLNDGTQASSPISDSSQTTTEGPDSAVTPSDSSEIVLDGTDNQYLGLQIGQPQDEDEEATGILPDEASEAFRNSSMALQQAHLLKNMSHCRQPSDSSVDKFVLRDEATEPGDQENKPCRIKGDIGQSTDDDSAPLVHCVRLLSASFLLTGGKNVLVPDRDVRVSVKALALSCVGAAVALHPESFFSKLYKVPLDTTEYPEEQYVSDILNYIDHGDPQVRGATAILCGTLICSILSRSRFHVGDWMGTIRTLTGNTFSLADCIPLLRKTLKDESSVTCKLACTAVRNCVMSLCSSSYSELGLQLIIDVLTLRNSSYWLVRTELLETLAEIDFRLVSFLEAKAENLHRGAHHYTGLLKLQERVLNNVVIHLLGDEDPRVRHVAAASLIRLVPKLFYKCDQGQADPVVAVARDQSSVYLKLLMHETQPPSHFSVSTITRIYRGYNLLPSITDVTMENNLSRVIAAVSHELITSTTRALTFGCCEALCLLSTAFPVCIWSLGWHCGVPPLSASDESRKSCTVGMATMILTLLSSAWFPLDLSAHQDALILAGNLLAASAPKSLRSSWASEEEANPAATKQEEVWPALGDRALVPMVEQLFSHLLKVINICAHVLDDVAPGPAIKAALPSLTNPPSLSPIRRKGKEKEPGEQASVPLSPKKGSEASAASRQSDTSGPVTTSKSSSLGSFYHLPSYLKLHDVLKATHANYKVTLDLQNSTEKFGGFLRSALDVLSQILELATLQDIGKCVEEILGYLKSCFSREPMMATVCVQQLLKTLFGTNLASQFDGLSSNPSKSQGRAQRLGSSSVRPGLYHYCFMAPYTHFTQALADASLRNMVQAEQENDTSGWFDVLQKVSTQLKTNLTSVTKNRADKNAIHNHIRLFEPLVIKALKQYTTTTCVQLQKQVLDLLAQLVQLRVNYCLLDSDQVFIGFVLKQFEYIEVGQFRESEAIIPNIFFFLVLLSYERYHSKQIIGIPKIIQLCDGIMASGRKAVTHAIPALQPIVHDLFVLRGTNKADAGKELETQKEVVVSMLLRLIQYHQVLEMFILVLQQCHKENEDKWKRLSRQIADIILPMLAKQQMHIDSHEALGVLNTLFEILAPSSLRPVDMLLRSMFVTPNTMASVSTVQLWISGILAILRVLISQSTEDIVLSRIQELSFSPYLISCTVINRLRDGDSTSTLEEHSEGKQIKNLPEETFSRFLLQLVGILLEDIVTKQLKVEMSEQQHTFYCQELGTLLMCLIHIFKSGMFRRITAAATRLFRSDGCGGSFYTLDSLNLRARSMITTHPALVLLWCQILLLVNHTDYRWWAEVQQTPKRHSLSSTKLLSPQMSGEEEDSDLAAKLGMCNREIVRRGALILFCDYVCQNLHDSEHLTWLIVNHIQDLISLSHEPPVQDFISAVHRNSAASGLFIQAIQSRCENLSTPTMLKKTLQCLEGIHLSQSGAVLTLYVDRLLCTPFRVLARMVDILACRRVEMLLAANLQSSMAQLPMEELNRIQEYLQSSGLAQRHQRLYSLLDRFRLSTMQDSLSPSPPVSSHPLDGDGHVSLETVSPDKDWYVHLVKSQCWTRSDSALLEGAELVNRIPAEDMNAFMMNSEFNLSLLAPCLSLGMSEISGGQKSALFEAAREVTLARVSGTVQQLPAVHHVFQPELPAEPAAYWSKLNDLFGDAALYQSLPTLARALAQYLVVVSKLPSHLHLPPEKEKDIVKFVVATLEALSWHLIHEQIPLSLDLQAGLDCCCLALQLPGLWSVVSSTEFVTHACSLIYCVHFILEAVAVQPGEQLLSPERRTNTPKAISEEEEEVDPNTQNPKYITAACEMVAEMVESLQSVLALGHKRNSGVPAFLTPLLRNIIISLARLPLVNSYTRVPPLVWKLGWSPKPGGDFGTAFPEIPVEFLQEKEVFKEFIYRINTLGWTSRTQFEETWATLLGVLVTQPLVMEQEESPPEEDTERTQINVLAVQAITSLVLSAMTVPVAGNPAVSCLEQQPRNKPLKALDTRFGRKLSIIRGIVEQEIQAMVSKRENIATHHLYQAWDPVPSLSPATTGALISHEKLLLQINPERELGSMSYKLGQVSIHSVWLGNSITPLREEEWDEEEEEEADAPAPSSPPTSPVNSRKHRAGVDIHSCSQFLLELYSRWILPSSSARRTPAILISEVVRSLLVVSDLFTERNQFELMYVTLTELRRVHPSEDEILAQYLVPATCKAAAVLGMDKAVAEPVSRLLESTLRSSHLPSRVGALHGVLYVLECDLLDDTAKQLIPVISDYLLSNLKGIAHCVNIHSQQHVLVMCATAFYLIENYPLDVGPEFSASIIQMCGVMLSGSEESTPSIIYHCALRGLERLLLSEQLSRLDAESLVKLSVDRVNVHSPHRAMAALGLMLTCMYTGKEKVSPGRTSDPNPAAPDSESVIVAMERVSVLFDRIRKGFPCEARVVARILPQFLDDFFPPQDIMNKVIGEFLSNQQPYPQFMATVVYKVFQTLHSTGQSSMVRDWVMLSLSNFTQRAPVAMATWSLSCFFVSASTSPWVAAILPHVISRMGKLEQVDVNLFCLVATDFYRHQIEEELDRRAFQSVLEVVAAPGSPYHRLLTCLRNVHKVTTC
# * marks the source's active call; other numbers are inactive results; · = no result given; ! = a repeat was not active. Rule as the data show it: active = inhibition above about 50%; inactive = the rest.
SMILES,Pf apPOL inh,mHTT-CaM PPI inh
CC1=CCC(C(=O)O)(C(=O)n2nc(C)cc2C)C(c2ccccc2)C1 (stereo unspecified),-4,-42
CCCC(=O)NC(c1cccc(F)c1)c1ccc2cccnc2c1O (stereo unspecified),2,100*
CNC1C(O)C(NC)C2OC3(O)C(=O)CC(C)OC3OC2C1O (stereo unspecified),83*,·
Cc1ccc(C(=O)N/C(=C\c2ccc3c(c2)OCO3)C(=O)Nc2cc([N+](=O)[O-])ccc2C)cc1C,-2,4
COc1ccc(C=C2Oc3c(ccc(OC)c3C)C2=O)cc1,-7,-4
COc1cccc(OCCSc2nc3ccccc3s2)c1,-7,96*
COc1ccc(NC(=O)CN(C)S(=O)(=O)c2ccc3[nH]c4c(c3c2)CCCC4)cc1,-3,56*
CC(C)(C)C(=O)N1CCC(CCOc2ccccc2F)CC1,1,-16
O=C(Cc1c(C(=O)O)[nH]c2ccc(Cl)cc12)NC1CC1,-12,-2
COc1cc(NC(=O)N2CC=C(c3cn(C(C)C)c4ncccc34)CC2)cc(OC)c1,-5,50
O=C(Nc1ccc(F)cc1)Nc1ccc2nncn2c1,4,-6
COc1ccc(-c2cc3nc4c(c(=O)n3[nH]2)CN(C(=O)Cc2cccc(C)c2)CC4)cc1,4,37
O=C(NCCc1csc(C2CCCN(C(=O)c3cc(Cl)ccc3F)C2)n1)C1CCC1 (stereo unspecified),-1,-1
CC1=NN(c2ccccc2)C(=O)/C1=C/N1CCCCC1,-2,2
CCOc1ccccc1NC(=O)c1cc(S(=O)(=O)NC2CCCCC2)ccc1F,29,8
OCCSc1nnc(COc2ccc(Br)cc2)n1-c1ccccc1,-20,57*
Cc1ccc(C(O)C#CC23CC4CC(CC(C4)C2)C3)o1 (stereo unspecified),3,87*
Cc1cccc(NC(=O)N2CCC3(CC2)NC(=O)c2ccccc2N3C)c1,0,-10
CCOCc1ccc(O)c2ncccc12,-4,100*
O=C(NC1CCCCC1)c1cc2c(s1)CN(C1CC1)C2,6,36
CC(C)(C)c1cc(C(c2ccccn2)N2CCCCC2)cc(C(C)(C)C)c1O (stereo unspecified),-5,77*
Cc1cccc(C(=O)Nc2nnc3ccccn23)c1,-7,22
CN(C)C(CNC(=O)c1ccc2nsnc2c1)c1cccn1C (stereo unspecified),-9,-6
CN1/C(=C/c2cccc[n+]2CCO)Sc2ccccc21,-1,8
COc1ccc(C2C(C)C3(N)NC(=O)C(C#N)(C3C)C2(C#N)C#N)cc1 (stereo unspecified),0,1
SMILES,Pf apPOL inh,mHTT-CaM PPI inh
Cc1nn(C)c(C)c1-c1ncnn1-c1sc2c(c1C#N)CCCC2,0,20
COc1ccc(C2C3=C(CCCC3=O)Nc3nc(-c4cccc(C)c4)nn32)cc1OC (stereo unspecified),-2,86*
O=C(CCC(=O)N1CC2CCCN2c2ccccc21)NCCc1ccc(Cl)cc1 (stereo unspecified),-1,75*
Nc1ccc(N)c2c1C(=O)c1c(N)ccc(N)c1C2=O,-2,92*
O=C(Nc1ccc([N+](=O)[O-])cc1)NC1(C(F)(F)F)Oc2ccc(Cl)cc2O1 (stereo unspecified),-3,4
CC(C)n1cnnc1C1CCN(C(=O)c2ccoc2)CC1,3,0
Cc1nc(Nc2ccc(F)cn2)sc1C(=O)N1CCc2ccccc2C1,-3,65*
CC(N)=Nc1sc2c(c1C#N)CCCC2,-4,-4
COc1ccc(C2=NN(CCC(=O)NCCc3ccc(C)cc3)C(=O)CC2)cc1,-18,17
COC(=O)C1C2C=CC3(CN(c4cccc(C)c4)C(=O)C13)O2 (stereo unspecified),-3,66*
Cc1nnc2ccc(S(=O)(=O)Nc3cccc(Cl)c3)cn12,-1,-1
NC(=O)c1cc2cc(Br)ccc2oc1=Nc1ccc(Cl)cc1Cl,1,-3
CCN(CC)CCNC(=O)c1c(O)c2cc(F)cc3c2n(c1=O)C(C)CC3 (stereo unspecified),-78,61*
O=C(c1cnccn1)N1CCC(Nc2ncnc3c2CCC3)C1 (stereo unspecified),-4,-4
Cc1ccc(C)c(C(=O)N(CCn2cccn2)c2nc3c(F)cccc3s2)c1,-6,-11
COc1ccc(C2CC(=O)Oc3c(C(CCN4CCOCC4)c4ccc5c(c4)OCO5)c(OC)cc(OC)c32)cc1 (stereo unspecified),-6,79*
COc1cc(/C=C2\C(=O)ON=C2C)cc(Br)c1OCc1ccc(C)cc1,14,70*
Cc1ccc(C2=NC3(CCN(CC(=O)NCc4ccc(Cl)cc4)CC3)NC2=O)cc1,2,42
COc1ccc(-c2cc3nc4c(c(=O)n3[nH]2)CCN(C(=O)c2ccc(C)c(F)c2)C4)cc1,3,32
COc1ccc(N2CCN(C(=O)C(C)C)C(C)C2=O)cc1OC (stereo unspecified),-2,0
O=C(CCCc1ccccc1)N1CCCn2nc(-c3cccs3)cc2C1,-8,-4
COCOCCn1cc(CN2CCS(=O)(=O)N(Cc3ccc(-c4ccc(F)nc4)cc3)C(CC(C)C)C2=O)nn1 (stereo unspecified),6,50*
COc1ccc(NC(=O)C2CCN(c3cc(N4CCCCC4)ncn3)CC2)c(OC)c1,-6,22
O=C(c1cc(-c2ccco2)n(C2CCS(=O)(=O)C2)n1)N1CCN(c2ccccn2)CC1 (stereo unspecified),-5,-3
